Measurements reported in PubChem BioAssay (NCATS).
Values without a mark were called inactive. Records with an inconclusive call do not appear. Active and inactive are the calls of the source. Unless noted, calls follow the shape of the dose curve; as a rule, active = well fitted curve in either direction with a large enough effect (not every such curve was filed as active); inconclusive = small, poorly fitted or top-dose-only effect, or another doubt; inactive = flat fitted curve, though single readings scatter.

What was measured:
[1] = biological target: Lysosomal acid glucosylceramidase (Homo sapiens) (UniProt P04062); assay: Glucocerebrosidase-p2 (AID 348; in the data active = potency below about 10 µM; also: potency is read from the fitted curve at half-maximal effect); details: purified GBA, blue fluorogenic substrate, 40 min
Lysosomal acid glucosylceramidase (Homo sapiens), sequence (P04062 whole entry, looked up): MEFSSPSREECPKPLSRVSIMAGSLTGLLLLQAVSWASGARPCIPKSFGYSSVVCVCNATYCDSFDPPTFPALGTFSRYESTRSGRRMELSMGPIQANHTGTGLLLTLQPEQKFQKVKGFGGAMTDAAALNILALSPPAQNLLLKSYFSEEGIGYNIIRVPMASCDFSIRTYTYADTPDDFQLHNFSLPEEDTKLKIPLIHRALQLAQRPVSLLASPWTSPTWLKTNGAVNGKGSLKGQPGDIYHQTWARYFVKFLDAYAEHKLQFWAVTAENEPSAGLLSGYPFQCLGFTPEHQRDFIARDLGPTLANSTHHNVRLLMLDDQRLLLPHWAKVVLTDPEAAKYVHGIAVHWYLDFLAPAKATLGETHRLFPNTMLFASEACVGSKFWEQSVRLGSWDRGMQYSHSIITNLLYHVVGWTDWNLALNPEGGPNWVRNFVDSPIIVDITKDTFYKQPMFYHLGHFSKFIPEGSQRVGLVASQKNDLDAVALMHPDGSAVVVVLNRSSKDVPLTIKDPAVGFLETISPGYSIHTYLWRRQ
Procedure, shortened: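 Compounds titrated from 0.6 nM upwards against 0.2 nM enzyme in pH 5.9 citric acid/KH2PO4, taurocholate, tween-20; blue fluorogenic substrate 80 uM, 40 min room temperature, stopped and read Ex 365/Em 440 for AC50.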

[2] = NFAT Signaling Pathway (AID 444); details: Jurkat NFAT-bla M1, carbachol, beta-lactamase ratio, 5 h; at 7.69 µM (top of the series) unless noted;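 also: carbachol stimulus at about its EC50 of 1 µM final; % is scaled to controls: 0 for no effect and ±100 for the full control effect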
Procedure, shortened: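 Jurkat cells with NFAT-driven β-lactamase reporter and co-expressed M1 receptor, stimulated with carbachol (final 1 uM, ~EC50), compound titration, 5 h at 37 °C. CCF4 loaded 1 h at RT; 460/530 nm ratio gave %activity and AC50.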

[3] = Stat Signaling Pathway (AID 446); details: ME-180 SIE beta-lactamase reporter, IL-6 stimulated, 5 h; at 7.69 µM (top of the series) unless noted;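 also: ME-180 cervical cancer cells given 40 pM IL-6 alongside compound; SIE-controlled beta-lactamase reporter measured as 460/530 nm FRET emission ratio; % is scaled to controls: 0 for no effect and ±100 for the full control effect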
Procedure, shortened: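 ME-180 cells carrying a SIE-driven beta-lactamase reporter are stimulated with 40 pM IL-6 for 5 h at 37C in the presence of compound. The 460/530 nm FRET substrate ratio is read after 2.5 h at RT. Data are normalised to 300 pM IL-6 and to 125 nM JAK inhibitor controls.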

[4] = biological target: Glucocorticoid receptor (Homo sapiens) (UniProt P04150); assay: GR-GFP Redistribution (AID 450;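 active = compounds whose dose series gives a full or clear partial fitted curve of increased nuclear translocation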; also: potency is read from the fitted curve at half-maximal effect); details: U2OS GR-GFP nuclear translocation, laser cytometry, 2 h
Glucocorticoid receptor (Homo sapiens), sequence (P04150 whole entry, looked up, the tested form may be a part): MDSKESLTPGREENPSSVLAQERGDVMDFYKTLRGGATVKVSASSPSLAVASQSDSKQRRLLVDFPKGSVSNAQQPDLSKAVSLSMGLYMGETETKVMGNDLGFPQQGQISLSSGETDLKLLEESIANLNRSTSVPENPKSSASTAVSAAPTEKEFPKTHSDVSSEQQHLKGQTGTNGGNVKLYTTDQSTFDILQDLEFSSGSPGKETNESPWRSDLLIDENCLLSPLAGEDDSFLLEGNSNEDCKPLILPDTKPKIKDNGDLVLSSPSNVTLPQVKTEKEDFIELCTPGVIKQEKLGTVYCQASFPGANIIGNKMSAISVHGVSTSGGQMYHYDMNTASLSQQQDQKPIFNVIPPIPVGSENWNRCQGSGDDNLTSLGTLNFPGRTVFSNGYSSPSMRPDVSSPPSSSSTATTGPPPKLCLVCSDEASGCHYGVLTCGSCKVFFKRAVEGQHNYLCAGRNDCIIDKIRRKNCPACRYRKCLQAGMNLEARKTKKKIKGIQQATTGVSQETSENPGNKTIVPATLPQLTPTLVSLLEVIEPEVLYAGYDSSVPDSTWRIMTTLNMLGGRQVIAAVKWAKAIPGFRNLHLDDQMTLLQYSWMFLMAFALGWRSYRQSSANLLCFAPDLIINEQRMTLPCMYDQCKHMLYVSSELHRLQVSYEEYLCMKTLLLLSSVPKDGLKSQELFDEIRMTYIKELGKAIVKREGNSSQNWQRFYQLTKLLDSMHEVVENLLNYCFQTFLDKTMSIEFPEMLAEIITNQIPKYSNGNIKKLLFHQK

[5] = biological target: Glucocorticoid receptor (Homo sapiens) (UniProt P04150); assay: GR-EFC Redistribution (AID 451; calls by dose curve; also: potency is read from the fitted curve at half-maximal effect); details: CHO-K1 GR-EFC translocation, beta-gal luminescence, 2 h
Procedure, shortened: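 CHO-K1 cells expressing nuclear EA and GR-ED fragments of b-gal; compounds titrated up to 46 uM final, 2 h at 37 C. GR nuclear translocation read as complemented b-gal luminescence after 1 h RT detection.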

[6] = biological target: Mitogen-activated protein kinase 10 (Mus musculus) (UniProt Q61831); assay: JNK3 AlphaScreen Assay (AID 530); details: JNK3 lysate, c-Jun phosphorylation; series mostly up to 11.4 µM;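 also: kinase came from lysate of stimulated human HepG2 cells; signal reports phosphorylation of biotinylated GST-cJun 1-79 at Ser73 with 10 µM ATP; % is scaled to controls: 0 for no effect and ±100 for the full control effect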
Procedure, shortened: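 Pre-activated (IL-1β/TNFα) JNK3 in HepG2 lysates phosphorylates biotin-GST-cJun(1-79), 10 uM ATP; anti-phospho-cJun(Ser73) AlphaScreen read at room temperature, pH 7.6 Tris buffer. Compounds pre-incubated 15 min as titrations.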

[7] = biological target: 3',5'-cyclic-AMP phosphodiesterase 4B (Homo sapiens) (UniProt Q07343); assay: qHTS Assay for Inhibitors of PDE-IV (AID 607; active = well fitted activation curve with a large enough effect in the main read-out, with a control signal flat, not every such curve was filed as active; also: % of control where 0% means no effect); details: HEK293 ACTOne CNG channel cells, membrane potential fluorescence; series mostly up to 22.9 µM
3',5'-cyclic-AMP phosphodiesterase 4B (Homo sapiens), sequence (Q07343 whole entry, looked up): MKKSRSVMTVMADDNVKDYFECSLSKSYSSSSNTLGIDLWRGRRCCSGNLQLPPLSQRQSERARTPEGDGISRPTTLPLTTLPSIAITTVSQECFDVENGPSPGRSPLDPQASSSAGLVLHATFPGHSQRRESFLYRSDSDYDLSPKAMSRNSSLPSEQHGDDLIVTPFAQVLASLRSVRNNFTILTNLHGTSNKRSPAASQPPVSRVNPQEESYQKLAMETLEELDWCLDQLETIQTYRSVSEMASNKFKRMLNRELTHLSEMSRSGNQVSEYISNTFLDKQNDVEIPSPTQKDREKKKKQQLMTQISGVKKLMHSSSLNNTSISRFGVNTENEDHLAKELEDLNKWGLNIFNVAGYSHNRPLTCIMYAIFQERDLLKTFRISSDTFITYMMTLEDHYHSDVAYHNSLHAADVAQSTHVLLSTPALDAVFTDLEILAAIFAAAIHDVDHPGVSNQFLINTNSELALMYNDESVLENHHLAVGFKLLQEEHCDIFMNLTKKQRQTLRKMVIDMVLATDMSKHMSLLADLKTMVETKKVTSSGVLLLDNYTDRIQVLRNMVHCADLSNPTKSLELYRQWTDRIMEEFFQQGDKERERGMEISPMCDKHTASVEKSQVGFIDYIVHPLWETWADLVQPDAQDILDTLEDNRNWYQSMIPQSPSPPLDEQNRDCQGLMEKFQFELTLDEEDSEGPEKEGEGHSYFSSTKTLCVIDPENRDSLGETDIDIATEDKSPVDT
Procedure, shortened: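 HEK293 ACTOne cells with CNG channel (1000/well), endogenous PDE4; membrane potential dye, compounds up to 22.9 uM final. Fluorescence Ex 535/Em 590; RO 20-1724 (100 uM final) as reference.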

[8] = biological target: Cytochrome P450 2C9 (Homo sapiens) (UniProt P11712); assay: qHTS Assay for Inhibitors and Substrates of Cytochrome P450 2C9 (AID 883; active = well fitted curve in the direction sought with a large enough effect; an effect the other way counts as inactive or inconclusive; also: potency is read from the fitted curve at half-maximal effect; nearly all actives have a fitted effect of over 60% in size); details: recombinant CYP2C9, luciferin-H luminescence, 60 min; series mostly up to 11.4 µM
Cytochrome P450 2C9 (Homo sapiens), sequence (P11712 whole entry, looked up): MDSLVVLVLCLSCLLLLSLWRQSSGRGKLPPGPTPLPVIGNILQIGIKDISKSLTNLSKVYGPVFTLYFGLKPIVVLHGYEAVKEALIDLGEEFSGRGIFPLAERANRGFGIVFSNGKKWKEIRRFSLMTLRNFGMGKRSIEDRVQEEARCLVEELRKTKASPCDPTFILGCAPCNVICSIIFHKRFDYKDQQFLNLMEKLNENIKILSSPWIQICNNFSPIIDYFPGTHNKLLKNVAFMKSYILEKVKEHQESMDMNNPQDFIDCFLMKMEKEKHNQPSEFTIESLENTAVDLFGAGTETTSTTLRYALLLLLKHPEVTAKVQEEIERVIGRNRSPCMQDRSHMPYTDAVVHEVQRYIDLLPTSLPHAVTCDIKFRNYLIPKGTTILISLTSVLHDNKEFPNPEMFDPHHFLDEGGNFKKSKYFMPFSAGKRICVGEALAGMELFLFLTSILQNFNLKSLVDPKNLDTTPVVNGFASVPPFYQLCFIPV
Procedure, shortened: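 10nM CYP2C9 + 100uM Luciferin-H (=KM), 25mM KPO4; cpd 10 min 37C; NADPH regen, 60 min 37C; stop/detect with P450 Glo-Buffer 20 min; luminescence. Norm. to 57uM sulphaphenazole as full inhibition.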

[9] = biological target: Cytochrome P450 3A4 (Homo sapiens) (UniProt P08684); assay: qHTS Assay for Activators of Cytochrome P450 3A4 (AID 885; active = well fitted curve in the direction sought with a large enough effect; an effect the other way counts as inactive or inconclusive; also: nearly all actives have a fitted effect of over 65% in size); details: recombinant CYP3A4, Luciferin-PPXE luminescence, 60 min; series mostly up to 11.4 µM
Cytochrome P450 3A4 (Homo sapiens), sequence (P08684 whole entry, looked up): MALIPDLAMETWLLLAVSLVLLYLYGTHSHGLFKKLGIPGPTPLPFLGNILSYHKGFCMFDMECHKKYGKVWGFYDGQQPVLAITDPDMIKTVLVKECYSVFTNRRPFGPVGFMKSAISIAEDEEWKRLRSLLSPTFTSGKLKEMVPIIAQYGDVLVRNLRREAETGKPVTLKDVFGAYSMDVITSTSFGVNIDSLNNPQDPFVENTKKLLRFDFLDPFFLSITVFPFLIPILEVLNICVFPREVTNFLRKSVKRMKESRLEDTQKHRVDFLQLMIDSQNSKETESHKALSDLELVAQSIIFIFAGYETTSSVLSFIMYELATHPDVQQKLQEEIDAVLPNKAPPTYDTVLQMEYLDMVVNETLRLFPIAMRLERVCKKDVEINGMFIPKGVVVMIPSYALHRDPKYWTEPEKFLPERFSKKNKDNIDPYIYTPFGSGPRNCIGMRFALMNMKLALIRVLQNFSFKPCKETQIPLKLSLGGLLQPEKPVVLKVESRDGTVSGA
Procedure, shortened: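 Human CYP3A4 (20 nM) with Luciferin-PPXE at 25 uM (its KM) in 200 mM KPO4; 10 min compound preincubation, then NADPH regeneration and 60 min reaction at RT. Luciferin read by luminescence; normalized to 57 uM ketoconazole full inhibition.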

[10] = biological target: Cytochrome P450 2D6 (Homo sapiens) (UniProt P10635); assay: qHTS Assay for Inhibitors and Substrates of Cytochrome P450 2D6 (AID 891; active = well fitted curve in the direction sought with a large enough effect; an effect the other way counts as inactive or inconclusive; also: nearly all actives have a fitted effect of over 60% in size; also: potency is read from the fitted curve at half-maximal effect;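 as to activity change, negative = inhibition: luciferin methyl ether substrate demethylated by CYP2D6 with NADPH regeneration; % is scaled to controls: 0 for no effect and ±100 for the full control effect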); details: recombinant CYP2D6, luciferin-ME EGE luminescence; series mostly up to 11.4 µM
Cytochrome P450 2D6 (Homo sapiens), sequence (P10635 whole entry, looked up): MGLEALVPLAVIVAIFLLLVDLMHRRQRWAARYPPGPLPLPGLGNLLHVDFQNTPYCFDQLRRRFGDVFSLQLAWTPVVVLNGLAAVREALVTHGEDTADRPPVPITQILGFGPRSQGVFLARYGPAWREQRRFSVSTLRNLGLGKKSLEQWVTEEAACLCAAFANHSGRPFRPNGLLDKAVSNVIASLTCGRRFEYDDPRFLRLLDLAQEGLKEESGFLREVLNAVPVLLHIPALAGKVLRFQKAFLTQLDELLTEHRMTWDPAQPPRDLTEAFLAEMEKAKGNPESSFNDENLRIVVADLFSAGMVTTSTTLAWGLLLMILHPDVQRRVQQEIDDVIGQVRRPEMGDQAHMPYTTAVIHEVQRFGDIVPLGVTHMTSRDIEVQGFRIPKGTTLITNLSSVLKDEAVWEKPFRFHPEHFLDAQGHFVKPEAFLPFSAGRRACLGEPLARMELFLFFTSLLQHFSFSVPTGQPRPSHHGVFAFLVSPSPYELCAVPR
Procedure, shortened: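 Human CYP2D6 (5 nM) with 30 uM Luciferin-ME EGE (at Km) in 100 mM KPO4, compound preincubated 10 min, then NADPH regeneration system for 60 min at room temperature. Luciferin read by luminescence; normalized to 1.43 uM quinidine.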

[11] = biological target: Cytochrome P450 2C19 (Homo sapiens) (UniProt P33261); assay: qHTS Assay for Inhibitors and Substrates of Cytochrome P450 2C19 (AID 899; active = well fitted curve in the direction sought with a large enough effect; an effect the other way counts as inactive or inconclusive; also: potency is read from the fitted curve at half-maximal effect; nearly all actives have a fitted effect of over 60% in size); details: recombinant CYP2C19, luciferin-H EGE luminescence; series mostly up to 11.4 µM
Cytochrome P450 2C19 (Homo sapiens), sequence (P33261 whole entry, looked up): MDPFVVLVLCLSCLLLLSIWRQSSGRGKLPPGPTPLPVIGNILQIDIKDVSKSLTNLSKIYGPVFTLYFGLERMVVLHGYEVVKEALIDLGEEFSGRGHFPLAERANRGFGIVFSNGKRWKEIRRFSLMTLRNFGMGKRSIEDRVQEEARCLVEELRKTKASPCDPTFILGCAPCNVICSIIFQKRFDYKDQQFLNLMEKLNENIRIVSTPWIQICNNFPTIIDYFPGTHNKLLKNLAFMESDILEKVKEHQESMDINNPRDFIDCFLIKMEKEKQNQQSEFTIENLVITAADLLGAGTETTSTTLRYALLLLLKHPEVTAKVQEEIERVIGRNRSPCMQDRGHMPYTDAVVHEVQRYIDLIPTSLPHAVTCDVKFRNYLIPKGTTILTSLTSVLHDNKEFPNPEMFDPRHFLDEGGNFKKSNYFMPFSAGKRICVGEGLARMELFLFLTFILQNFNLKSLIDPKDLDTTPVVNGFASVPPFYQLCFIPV
Procedure, shortened: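 Luminescent read-out of luciferin formed from Luciferin-H EGE (10uM, equal to KM). Enzyme 5nM in 50mM KPO4; compound added, 10 min at 37C, then NADPH regenerating system for 60 min at 37C. Full inhibition defined by 57uM ketoconazole.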

[12] = biological target: Cytochrome P450 1A2 (Homo sapiens) (UniProt P05177); assay: p450-cyp1a2 (AID 410; calls by dose curve; also: potency is read from the fitted curve at half-maximal effect); details: recombinant CYP1A2, luciferin-ME demethylation, luminescence; series mostly up to 11.4 µM
Cytochrome P450 1A2 (Homo sapiens), sequence (P05177 whole entry, looked up): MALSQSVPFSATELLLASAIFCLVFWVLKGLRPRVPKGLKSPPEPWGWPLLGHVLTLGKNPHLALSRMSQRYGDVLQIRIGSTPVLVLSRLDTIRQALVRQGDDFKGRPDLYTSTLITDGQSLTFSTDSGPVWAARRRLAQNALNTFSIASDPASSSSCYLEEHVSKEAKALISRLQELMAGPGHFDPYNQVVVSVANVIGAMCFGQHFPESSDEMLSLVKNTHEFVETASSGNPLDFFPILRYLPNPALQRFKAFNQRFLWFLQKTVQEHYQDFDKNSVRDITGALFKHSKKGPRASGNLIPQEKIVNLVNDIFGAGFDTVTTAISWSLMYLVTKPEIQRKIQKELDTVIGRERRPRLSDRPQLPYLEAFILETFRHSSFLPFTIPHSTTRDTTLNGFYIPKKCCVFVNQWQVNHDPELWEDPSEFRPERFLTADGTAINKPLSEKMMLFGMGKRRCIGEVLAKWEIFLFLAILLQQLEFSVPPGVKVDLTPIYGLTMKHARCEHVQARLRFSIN
Procedure, shortened: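 20nM CYP1A2 with 100uM Luciferin-ME (at Km) in 100mM KPO4; compound preincubated 10 min, NADPH regeneration added, 60 min at room temperature. Luciferin quantified by luminescence after detection reagent; normalized to 57 uM furafylline.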

[13] = qHTS Assay for Identification of Small Molecule Agonists for Hypoxia Response Element Signaling Pathway (AID 914; active = well fitted activation curve with a large enough effect in the signal ratio, with a control signal flat, not every such curve was filed as active; the % refers to the signal ratio; also: potency is read from the fitted curve at half-maximal effect; as to activation: % of control where 0% means no effect); details: ME-180 (cervical carcinoma) HRE-bla reporter, beta-lactamase ratio, CoCl2, 17 h; activation: hits give high values
Procedure, shortened: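 qHTS titration; ME-180 HRE-bla cells; EC50 CoCl2 co-treatment, 17 h at 37 degrees Celsius; CCF4 dye, ex 405nm, em 460nm and 530nm; %Activity from ratio; AC50.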

| SMILES | Potency [1] | activity change, negative = inhibition [2] | activity, negative = inhibition [3] | Potency [4] | Potency [5] | Potency [6] | Potency [7] | Potency [8] | Potency [9] | Potency [10] | Potency [11] | Potency [12] | Potency [13] | activation [13] |
| --- | --- | --- | --- | --- | --- | --- | --- | --- | --- | --- | --- | --- | --- | --- |
| O=C(O)c1[nH]c(=O)[nH]c(=O)c1CN1CCCCC1 | > 11.4 µM | 9.91% | -5.07% | > 46 µM | > 9.22 µM | inactive | inactive |  |  |  |  |  |  |  |
| O=C(O)C(Cc1ccccc1)Cc1ccccc1 | > 11.4 µM | 1.48% | -8.39% | > 46 µM | > 9.22 µM | inactive | inactive |  |  |  |  |  |  |  |
| CN(Cc1ccccc1)Cn1ccnc1 | > 11.4 µM | -1.18% | 10.2% | > 46 µM | > 9.22 µM | inactive | inactive | 2.51 µM (active) | inactive | 0.794 µM (active) | 2 µM (active) |  |  |  |
| O=c1c(-c2cc(F)cc(F)c2)nc2cnc(N3CCNCC3)nc2n1CCc1ccccc1 | > 11.4 µM |  |  | > 9.22 µM | > 46 µM |  | inactive |  |  |  |  | 20 µM (active) | 3.16 µM (active) |  |
| CN(C)Cc1c[nH]c2nc[nH]c(=O)c12 | > 11.4 µM | -5.56% | 1.72% | > 46 µM | > 9.22 µM | inactive | inactive |  |  | inactive |  |  |  |  |
| CC(C)Oc1cc(O)c2c(c1)OCC=C2CCC(=O)O | > 11.4 µM | -2.86% | 0.331% | > 46 µM | > 9.22 µM | inactive | inactive |  |  |  |  |  |  |  |
| O=c1c(-c2ccc(F)cc2)nc2cnc(Oc3ccccc3)nc2n1C[C@H]1CCCO1 | > 11.4 µM | -2.24% | -12.2% | > 9.22 µM | > 46 µM |  | inactive |  |  |  |  |  |  |  |
| Cc1c(O)c(Br)c(C)c(O)c1Br (tested in a mixture with another compound) | > 11.4 µM | -77.8% (active) |  | > 46 µM | > 9.22 µM | inactive | inactive |  |  |  |  |  |  |  |
| CC(NC(=O)c1ccccc1)(C(=O)O)C(=O)O | > 11.4 µM | -6.87% | 14.4% | > 46 µM | > 9.22 µM | inactive | inactive |  |  |  |  |  |  |  |
| NCC[C@H](N)C(=O)O | > 11.4 µM | 8.74% | -3.44% | > 46 µM | > 9.22 µM | inactive | inactive |  |  |  |  |  |  | -6.29% |
| O=C(O)CCCc1ccc2ccccc2c1 | > 11.4 µM | -9.96% | 3.96% | > 46 µM | > 9.22 µM | inactive | inactive |  |  |  |  |  |  | -6.23% |
| O=c1c(-c2ccccc2)nc2cnc(N3CCOCC3)nc2n1-c1ccccc1 | > 11.4 µM |  |  | > 9.22 µM | > 46 µM |  | inactive |  | inactive |  |  | 12.6 µM (active) | 3.16 µM (active) |  |
| N#CCCn1c(=O)c(-c2ccc(F)cc2)nc2cnc(Oc3ccccc3)nc21 | > 11.4 µM | -6.96% | -5.37% | > 9.22 µM | > 46 µM | inactive | inactive |  |  |  |  |  |  |  |
| CC1(C)CCC(=O)N[C@H]1CC(=O)C[C@H]1NC(=O)CCC1(C)C | > 11.4 µM | 13% | 3.06% | > 46 µM | > 9.22 µM | inactive | inactive |  |  |  |  |  |  |  |
| O=C(O)c1c(-c2nccc3ccccc23)[nH]c(-c2ccccc2)c1S(=O)(=O)O | > 11.4 µM | 12% | -1.38% | > 46 µM | > 9.22 µM | inactive | inactive |  |  |  |  |  |  |  |
